According to PubChem BioAssay:
Active and inactive are the calls of the source.

Target: Dihydroorotate dehydrogenase (quinone), mitochondrial (Plasmodium falciparum (isolate 3D7)) (UniProt Q08210)
Assay: inhibition of P. falciparum DHODH – biochemical, C-terminal His tag, absorbance 600 nm, primary screen (AID 1175);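 further: recombinant parasite enzyme with a five histidine tag at its C terminus; test concentration not given here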
Conditions: PfDHODH enzyme, DCIP absorbance 600 nm; higher = more signal, called active from +8 up or from −8 down

Chain of Dihydroorotate dehydrogenase (quinone), mitochondrial (Plasmodium falciparum (isolate 3D7)) (Q08210 whole entry, looked up): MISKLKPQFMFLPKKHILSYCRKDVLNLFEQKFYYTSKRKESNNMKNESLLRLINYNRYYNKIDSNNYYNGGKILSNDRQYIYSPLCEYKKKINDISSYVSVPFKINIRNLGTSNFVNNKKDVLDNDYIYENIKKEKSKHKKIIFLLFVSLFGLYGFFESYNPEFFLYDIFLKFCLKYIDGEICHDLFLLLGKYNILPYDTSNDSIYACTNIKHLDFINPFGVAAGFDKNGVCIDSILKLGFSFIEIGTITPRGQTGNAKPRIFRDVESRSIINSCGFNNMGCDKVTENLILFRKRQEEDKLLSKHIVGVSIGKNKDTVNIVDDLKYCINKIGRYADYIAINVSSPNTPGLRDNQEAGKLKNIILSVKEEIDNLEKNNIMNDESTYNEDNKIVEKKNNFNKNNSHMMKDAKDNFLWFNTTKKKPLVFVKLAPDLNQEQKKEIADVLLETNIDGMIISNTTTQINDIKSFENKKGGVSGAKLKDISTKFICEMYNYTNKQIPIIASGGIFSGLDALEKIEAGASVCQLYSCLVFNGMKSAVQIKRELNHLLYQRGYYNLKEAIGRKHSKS

SMILES	composite z-score
CC(CCN1CCCCc2nc(C)c(C)cc21)=NOC[C@@H](C)[C@H](OCc1ccccc1)C(C)C	-1.46 (inactive)
COC(=O)CC=C[C@@H](C)[C@@H](C=NO[C@@H]1O[C@H](COC(C)=O)[C@@H](OC(C)=O)[C@H](OC(C)=O)[C@H]1OC(C)=O)OC	0.159 (inactive)
CO[C@@H]1COC(=O)[C@H](CCSC)NC(=O)CC=C[C@@H](C)COC(=O)CCC[C@H]1C	-0.555 (inactive)
CCCNC(=O)OC[C@H]1O[C@H](CCON=C(C)CCC(=O)OC[C@H]2O[C@H](c3ccccc3)C=C[C@@H]2Oc2ccc(OC)cc2)C=C[C@@H]1Oc1ccc(OC)cc1	-1.13 (inactive)
CCN1C(=O)[C@@H]2[C@H]3C(=CC[C@@H]2C1=O)C1(OCCCO1)[C@H]1O[C@H]1[C@H]3O	-18.3 (active)
O=C1[C@H]2[C@H]3[C@H](O)[C@H](O)CC(=NOC[C@@H](O)COCc4ccco4)[C@H]3CC[C@H]2C(=O)N1Cc1ccccc1	-0.336 (inactive)
CO[C@H]1COC(=O)[C@@H](C)COC(=O)[C@H](C)NC(=O)CC=C[C@H]1C	0.289 (inactive)
C[C@H]1COC(=O)[C@@H]2CCCN2C(=O)[C@@H](C)COC(=O)[C@H](Cc2ccccc2)NC1=O	-0.926 (inactive)
COC(=O)CC=C[C@@H](C)[C@H](OCc1cccc(-c2ccccc2)c1)C1CCCCC1	-3.69 (inactive)
C=CC[C@@H]1C=C[C@H](ON=C(C)CCC(=O)OC[C@H]2O[C@H](C#Cc3ccccc3)C=C[C@@H]2Oc2ccc(C)cc2)[C@@H](CO)O1	0.103 (inactive)
CON=C[C@@H](NS(=O)(=O)c1ccc(C)cc1)[C@H](C)C=CCC(=O)OC	0.244 (inactive)
CO[C@@H]1COC(=O)CC=C[C@H](C)[C@H](OC)COC(=O)[C@H](C)NC(=O)CC=C[C@H]1C	-0.165 (inactive)
CC(CCC(=O)OC[C@H]1O[C@H](C#Cc2ccccc2)C=C[C@@H]1Oc1ccc(C)cc1)=NO[C@H](C)c1cn([C@H](CO)Cc2ccccc2)nn1	1.1 (inactive)
CCOC(=O)[C@H](Cc1ccccc1)NC(=O)CCC1CC(OC(=O)NCc2cccc3ccccc23)CC2(CCCC(COC(=O)NCC(c3ccccc3)c3ccccc3)O2)O1 (stereo partly specified)	-0.305 (inactive)
CC(C)=CCCC(C)=CCON=C1C[C@@H](O)[C@@H](O)[C@@H]2[C@@H]3C(=O)N(C[C@@H]4CCCO4)C(=O)[C@@H]3CC[C@H]12	0.0911 (inactive)
COC(=O)[C@H]1O[C@@H](c2c(OC)c(OC)c(C)c(OC)c2OC)[C@H](C)[C@@H](O)[C@H]1C	-0.0757 (inactive)
COc1ccc(O[C@H]2C=C[C@@H](c3ccccc3)O[C@@H]2COC(=O)CCC(C)=NOC[C@@H](O)[C@H]2O[C@@H]3OC(C)(C)O[C@@H]3[C@H]2O)cc1	-1.15 (inactive)
CCOC(=O)[C@H](CC(C)C)NC(=O)CCC1CC(OC(=O)NCCc2ccc(F)cc2)CC2(CCCC(COC(=O)NCC3CCCCC3)O2)O1 (stereo partly specified)	-0.161 (inactive)

SMILES	composite z-score
CC(C)=CCCC(C)=CCON=C1C[C@@H](O)[C@@H](O)[C@@H]2[C@@H]3C(=O)N(C4CCCCC4)C(=O)[C@@H]3CC[C@@H]12	-0.42 (inactive)
COC(=O)CC=C[C@@H](C)[C@@H](C=NOC[C@H]1O[C@H](c2ccccc2)C=C[C@@H]1Oc1ccc(OC)cc1)NS(=O)(=O)c1ccc(C)cc1	0.0727 (inactive)
CCc1cc2c(nc1CC)CCN(CCC(C)=NO[C@H](C)c1cn([C@@H]3COC[C@H]3O)nn1)C2	-0.0125 (inactive)
CCOC(=O)NN=C1C[C@@H](O)[C@@H](O)[C@@H]2[C@@H]3C(=O)N(Cc4ccc5c(c4)OCO5)C(=O)[C@@H]3CC[C@H]12	0.005 (inactive)
CO[C@H]1COC(=O)CC=C[C@H](C)[C@@H](OC)COC(=O)[C@@H](C)NC(=O)CC=C[C@@H]1C	-0.355 (inactive)
CO[C@@H]1COC(=O)CC=C[C@@H](C)[C@@H]2C=C[C@H](O)[C@@H](COC(=O)CC=C[C@H]1C)O2	-0.0239 (inactive)
CCOC(=O)[C@H](CC(C)C)NC(=O)CCC1CC(OC(=O)NCCc2ccc(F)cc2)CC2(CCCC(COC(=O)NCCc3ccccc3OC)O2)O1 (stereo partly specified)	-0.991 (inactive)
CCCNC(=O)OC[C@H]1O[C@H](CCON=C(C)CCN2CCCc3nc(C)c(C)cc32)C=C[C@@H]1Oc1ccc(OC)cc1	0.0151 (inactive)
CCC(=O)[C@@]1(O)C(=O)N2C(=C3C(=O)OCC[C@@H]31)N(Cc1ccccc1)C(C)=C(C(=O)OC)[C@H]2c1ccccc1	-1.41 (inactive)
CC(C)(C)N1C(=O)[C@H]2[C@H]3[C@H](O)C=CC(=O)[C@@H]3CC[C@H]2C1=O	0.237 (inactive)
CC(CCN1CCCc2nc(C)c(C)cc21)=NO[C@@H](C)c1cc(-c2c(C)cc(C)cc2C)no1	-0.837 (inactive)
C[C@H](ON=C1[C@H]2CCn3c(=O)n(-c4ccccc4)c(=O)n3[C@H]2[C@H](O)[C@@H]2O[C@H]12)c1cn([C@H](CO)Cc2ccccc2)nn1	-1.29 (inactive)
CCN1C(=O)[C@H]2[C@H]3[C@H](O)[C@H](O)CC(=O)[C@H]3CC[C@H]2C1=O	-0.794 (inactive)
C#CCCCON=C1C[C@@H](O)[C@@H](O)[C@@H]2[C@@H]3C(=O)N(c4ccc(F)cc4F)C(=O)[C@@H]3CC[C@H]12	-0.31 (inactive)
O=C(NN=C1C[C@@H](O)[C@@H](O)[C@@H]2[C@@H]3C(=O)N(C4CCCCC4)C(=O)[C@@H]3CC[C@@H]12)OCc1ccccc1	-0.223 (inactive)
CC(CCN1CCCCc2nc(C)c(C)cc21)=NOC[C@@H](O)COCc1ccco1	-0.441 (inactive)
C=CC1=C[C@H](O)[C@@H]2O[C@@H]2C12OCCCO2	0.695 (inactive)
CON=C1[C@H]2CCn3c(=O)n(-c4ccccc4)c(=O)n3[C@H]2[C@H](O)[C@@H]2O[C@H]12	-0.984 (inactive)
